PubChem BioAssay AID1159580 (chemical genetic matrix, 2015)
“And” between values parts separate entries of the source, which are not always exact repeats. Equal entries are not always repeated. Out of some 5,500 compounds screened, about 2,000 (36%) were called active. Not shown: some 18% with an inconclusive outcome. Cut-off read from the data, not from the text of the source: active = normalized growth mostly below about 0.91 (no sharp cut-off); inconclusive = no clear call, values can overlap the other calls; inactive = mostly above about 0.92. The list shows a part of the results.

Test: chemical genetic growth profiling, strain panel (AID 1159580);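 note: tested at 20 µM; growth read once vehicle control cultures reached saturation at 30 °C; 1 = growth at the plate median or of vehicle wells; lower values mean less growth of the strain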
Conditions: S. cerevisiae deletion strains, growth OD

Measured: normalized growth

C[C@@H]1CC(Cl)CC[C@H]1C(=O)OC(C)(C)C (some centres not stated)
inactive: locus YAL013W, strain DEP1, hits give low values 0.987 | locus YAL021C, strain ccr4, hits give low values 1.02 | locus YAL026C, strain drs2, hits give low values 0.973 | locus YAL030W, strain snc1, hits give low values 0.982 | locus YBL061C, strain skt5, hits give low values 0.983 | locus YBR009C, strain hhf1, hits give low values 0.948 | locus YBR021W, strain FUR4, hits give low values 0.976 | locus YBR023C, strain chs3, hits give low values 0.98 | locus YBR171W, strain sec66, hits give low values 0.979 | locus YBR229C, strain ROT2, hits give low values 0.992 | locus YBR231C, strain swc5, hits give low values 0.986 | locus YBR279W, strain paf1, hits give low values 0.993 | locus YCL011C, strain gbp2, hits give low values 0.979 | locus YCL016C, strain dcc1, hits give low values 0.98 | locus YCL029C, strain bik1, hits give low values 0.98 | locus YCL061C, strain MRC1, hits give low values 0.983 | locus YCL069W, strain vba3, hits give low values 0.985 | locus YCR088W, strain abp1, hits give low values 0.987 | locus YDL005C, strain med2, hits give low values 0.991 | locus YDL035C, strain GPR1, hits give low values 0.995 | locus YDL040C, strain nat1, hits give low values 0.982 | locus YDL074C, strain BRE1, hits give low values 0.948 | locus YDL101C, strain DUN1, hits give low values 0.985 | locus YDL134C, strain PPH21, hits give low values 0.997 | locus YDL185W, strain tfp1, hits give low values 0.952 | locus YDL192W, strain arf1, hits give low values 0.983 | locus YDR001C, strain nth1, hits give low values 0.976 | locus YDR069C, strain doa4, hits give low values 0.97 | locus YDR101C, strain arx1, hits give low values 0.969 | locus YDR137W, strain rgp1, hits give low values 0.93 | locus YDR150W, strain NUM1, hits give low values 0.984 | locus YDR159W, strain sac3, hits give low values 0.915 | locus YDR162C, strain NBP2, hits give low values 0.992 | locus YDR195W, strain ref2 0.961 | locus YDR297W, strain sur2, hits give low values 0.981 | locus YDR318W, strain mcm21, hits give low values 0.988 | locus YDR334W, strain swr1, hits give low values 0.978 | locus YDR335W, strain msn5, hits give low values 0.981 | locus YDR388W, hits give low values 0.994 | locus YDR392W, strain spt3, hits give low values 0.774 | locus YDR502C, strain sam2, hits give low values 0.992 | locus YEL003W, strain gim4, hits give low values 0.976 | locus YEL037C, strain rad23, hits give low values 0.983 | locus YEL061C, strain CIN8 (second series), hits give low values 0.984 | locus YEL061C, strain CIN8, hits give low values 0.989 | locus YER015W, strain faa2, hits give low values 0.986 | locus YER016W, strain bim1, hits give low values 0.975 | locus YER110C, hits give low values 0.986 | locus YER111C, strain swi4, hits give low values 0.964 | locus YER155C, strain BEM2 (second series), hits give low values 0.956 | locus YER155C, strain BEM2, hits give low values 0.997 | locus YER167W, strain BCK2, hits give low values 0.993 | locus YFR010W, strain ubp6, hits give low values 0.98 | locus YGL078C, strain dbp3, hits give low values 0.983 | locus YGL086W, strain mad1, hits give low values 1 | locus YGL167C, strain pmr1, hits give low values 0.973 | locus YGL173C, strain kem1, hits give low values 0.968 | locus YGL227W, strain vid30, hits give low values 0.988 | locus YGL240W, strain doc1, hits give low values 0.978 | locus YGL248W, strain PDE1, hits give low values 0.995 | locus YGL253W, strain hxk2, hits give low values 0.969 | locus YGR078C, strain PAC10, hits give low values 0.971 | locus YGR135W, strain pre9, hits give low values 0.988 | locus YGR229C, strain SMI1, hits give low values 0.909 | locus YGR252W, strain gcn5, hits give low values 1.19 | locus YHR013C, strain ard1, hits give low values 0.95 | locus YHR027C, strain rpn1, hits give low values 0.981 | locus YHR030C, strain SLT2, hits give low values 0.982 and 1.01 | locus YHR079C, strain IRE1 (second series), hits give low values 0.985 | locus YHR079C, strain IRE1, hits give low values 1.01 | locus YHR094C, strain hxt1, hits give low values 0.972 | locus YHR129C, strain ARP1, hits give low values 0.985 | locus YHR142W, strain chs7, hits give low values 1.01 | locus YHR200W, strain rpn10, hits give low values 0.997 | locus YIL066C, strain RNR3, hits give low values 0.995 | locus YIL073C, strain SPO22, hits give low values 0.96 | locus YIL125W, strain kgd1, hits give low values 0.987 | locus YIR030C, strain dcg1, hits give low values 0.993 | locus YJL092W, strain hpr5, hits give low values 0.984 | locus YJL095W, strain BCK1 (second series), hits give low values 0.984 | locus YJL095W, strain BCK1, hits give low values 1 and 1.01 | locus YJL115W, strain asf1, hits give low values 0.993 | locus YJL129C, strain trk1, hits give low values 0.975 | locus YJL134W, strain LCB3, hits give low values 0.99 | locus YJL154C, strain vps35, hits give low values 0.98 | locus YJL164C, strain tpk1, hits give low values 1 | locus YJL166W, strain qcr8, hits give low values 0.986 | locus YJL168C, strain set2, hits give low values 0.979 | locus YJL187C, strain SWE1 (second series), hits give low values 0.975 | locus YJL187C, strain SWE1, hits give low values 0.986 | locus YJR043C, strain POL32, hits give low values 0.977 | locus YJR066W, strain TOR1, hits give low values 0.939
